Values joined by “and” are separate entries in the source; they are usually repeats but may differ in a detail not shown here. Equal values may be shown once. Results filed as inconclusive are left out. The source holds several records for some structures; these can differ, active in one and inactive in another. Active and inactive are the calls of the source. Unless noted, calls come from the whole dose curve; as a rule, active = well fitted curve in the direction sought with a large enough effect; inconclusive = small, poorly fitted or top-dose-only effect, or another doubt; inactive = no such curve, though single readings can be large; an effect the other way counts as inactive or inconclusive.

Outcome and Potency data for 13 compounds are collected here from PubChem BioAssay (NCATS).

The nature of test [1]: Cellular Toxicity (caspase-3) NIH 3T3 (AID 666).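 Note: caspase signal read after 16 h compound exposure.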 In a few lines:
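Activity: caspase-3/7 induction, NIH 3T3 cells, 16 hr treatment at 37°C, luminescent Caspase-Glo detection; AC50 via Hill equation.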

Test [2] can be described thus: Cellular Toxicity (caspase-3) Renal Proximal Tubule (AID 667).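 Note: cells exposed to compound for 16 hours at 37 °C before detection.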 A digest of the protocol: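 Freshly isolated primary rat kidney proximal tubule cells, 1000/well, treated 16 hr at 37 °C, then Caspase-Glo 3/7 luminescence after 1 hr. Normalized to DMSO and 10 uM staurosporine; AC50 from Hill fit.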
The target in test [3] is Cytochrome P450 3A4 (Homo sapiens) (UniProt P08684). The test is described as follows: qHTS Assay for Inhibitors and Substrates of Cytochrome P450 3A4 (AID 884). Note: nearly all actives have a fitted effect of over 50% in size. Note: potency is the fitted concentration of half-maximal effect. In a few lines: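 Luminescent readout of luciferin produced by CYP3A4 (20 nM) dealkylation of Luciferin-PPXE, 25 uM (its KM). NADPH-driven reaction ran 60 min at RT after 10 min compound preincubation; data scaled to 57 uM ketoconazole as 100% inhibition.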
Sequence of Cytochrome P450 3A4 (Homo sapiens) (P08684 whole entry, looked up): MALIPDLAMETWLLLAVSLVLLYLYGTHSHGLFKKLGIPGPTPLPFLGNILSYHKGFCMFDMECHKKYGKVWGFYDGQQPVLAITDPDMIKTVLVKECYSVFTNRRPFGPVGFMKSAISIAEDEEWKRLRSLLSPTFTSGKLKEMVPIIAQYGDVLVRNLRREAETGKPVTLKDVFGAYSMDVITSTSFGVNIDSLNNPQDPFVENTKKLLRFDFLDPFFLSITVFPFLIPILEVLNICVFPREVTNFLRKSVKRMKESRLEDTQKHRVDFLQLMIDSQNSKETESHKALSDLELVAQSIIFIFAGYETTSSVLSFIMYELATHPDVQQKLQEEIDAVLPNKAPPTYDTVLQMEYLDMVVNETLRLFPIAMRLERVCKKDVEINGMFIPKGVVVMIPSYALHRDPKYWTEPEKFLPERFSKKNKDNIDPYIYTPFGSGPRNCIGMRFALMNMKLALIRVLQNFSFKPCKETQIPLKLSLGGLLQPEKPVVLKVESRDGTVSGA
In general terms: Quantitative high-throughput screening tests each substance at several concentrations.

The nature of test [4]: MultiTox-Fluor Cytotoxicity Assay - LYMP1-001 - Dead Cells (AID 946).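 Note: cells exposed to compound for 16 h.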 In a few lines:
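LYMP1-001 lymphoblastoid cells (2500/well) treated 16 h at 37 C. Dead-cell protease cleavage of bis-AAF-R110 read at Ex/Em 485/520. Normalized to DMSO and 15 uM tetraoctylammonium bromide; AC50 from Hill fits.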

A short description of test [5]: MultiTox-Fluor Cytotoxicity Assay - LYMP1-001 - Live Cells (AID 947). Note: potency is the fitted concentration of half-maximal effect.
Test [6] in a line: Cell Viability - LYMP1-002 - Assay at 16 hr (AID 948). Note: potency is the fitted concentration of half-maximal effect. A digest of the protocol:
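LYMP1-002 human lymphoblastoid cells, 2500/well, were treated with compounds for 16 hr at 37 C in complete medium. Viability was read as intracellular ATP by CellTiter-Glo luminescence, and AC50 was derived from a Hill fit to concentration-response data.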

The nature of test [7]: Cell Viability - LYMP2-001 (AID 921). Note: nearly all actives have a fitted effect of over 70% in size. Note: potency is the fitted concentration of half-maximal effect. A digest of the protocol:
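Human lymphoblastoid LYMP2-001 cells, 2500 per well, in complete medium, treated 24 h at 37 C. Viability from cellular ATP by CellTiter-Glo luminescence; AC50 from Hill-equation fits of qHTS concentration-response.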

The target of test [8] is Guanine nucleotide-binding protein G(i) subunit alpha-1 (Homo sapiens) (UniProt P63096). The test is described as follows: qHTS Assay for Inhibitors of RGS12 GoLoco Motif Activity (Green Fluorophore) (AID 879).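 Note: negative values mean loss of peptide binding seen as reduced polarization.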 A digest of the protocol: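 A drop in FITC polarization marked displacement of the FITC-tagged RGS12 GoLoco peptide (10 nM) from Gαi1 (50 nM). Compounds were incubated 10 min at room temperature in Tris pH 7.5 buffer containing 150 mM NaCl, 0.1 mM GDP and 0.05% NP40; unlabeled peptide titration served as control.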
Sequence of Guanine nucleotide-binding protein G(i) subunit alpha-1 (Homo sapiens) (P63096 whole entry, looked up): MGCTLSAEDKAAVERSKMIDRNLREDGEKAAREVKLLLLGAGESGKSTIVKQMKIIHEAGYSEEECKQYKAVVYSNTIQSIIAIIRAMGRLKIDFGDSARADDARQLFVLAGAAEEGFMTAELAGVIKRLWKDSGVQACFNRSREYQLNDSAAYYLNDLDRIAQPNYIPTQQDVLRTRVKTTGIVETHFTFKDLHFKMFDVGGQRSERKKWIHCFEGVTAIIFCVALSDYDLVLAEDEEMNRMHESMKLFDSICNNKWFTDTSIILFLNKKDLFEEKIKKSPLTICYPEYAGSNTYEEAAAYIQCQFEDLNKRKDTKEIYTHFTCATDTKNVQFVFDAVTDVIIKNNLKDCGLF

Test [9] deals with Cytochrome P450 2C9 (Homo sapiens) (UniProt P11712). Put plainly: qHTS Assay for Inhibitors and Substrates of Cytochrome P450 2C9 (AID 883). Note: nearly all actives have a fitted effect of over 60% in size. Note: potency is the fitted concentration of half-maximal effect. In a few lines:
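Luminescent read-out of deoxyluciferin hydroxylation, normalized to 57uM sulphaphenazole (AC100). Reaction: 10nM enzyme, 100uM Luciferin-H (equal to KM), 25mM KPO4, 10 min compound preincubation, then 60 min with NADPH regeneration, both at 37C.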

The target of test [10] is Cytochrome P450 2D6 (Homo sapiens) (UniProt P10635). Put plainly: qHTS Assay for Inhibitors and Substrates of Cytochrome P450 2D6 (AID 891). Note: nearly all actives have a fitted effect of over 60% in size. Note: potency is the fitted concentration of half-maximal effect. In a few lines:
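Luminescent read-out of luciferin formed by 5 nM human CYP2D6 demethylating 30 uM Luciferin-ME EGE (Km level) over 60 min at room temperature after NADPH regeneration addition. Data normalized to full inhibition by 1.43 uM quinidine.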

The target in test [11] is Cytochrome P450 2C19 (Homo sapiens) (UniProt P33261). The test is described as follows: qHTS Assay for Inhibitors and Substrates of Cytochrome P450 2C19 (AID 899). Note: nearly all actives have a fitted effect of over 60% in size. Note: potency is the fitted concentration of half-maximal effect. A digest of the protocol:
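Luminescence readout of luciferin formed from 10uM Luciferin-H EGE (KM level) by 5 nM CYP2C19 in 50mM KPO4. 60 min NADPH-driven reaction at 37C after 10 min compound preincubation; data scaled to 57uM ketoconazole inhibition.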

Test [12] is described as follows: Confirmation and Secondary Assay for Modulators of Hemoglobin Beta Chain Splicing at IVS2 654 locus (AID 910).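 Note: HeLa cells stably carrying EGFP split by mutant beta-globin IVS2-654 intron; per-well total GFP intensity by laser scanning cytometry after 2-day treatment.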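 Note: potency is the fitted concentration of half-maximal effect; potency of activators that raise GFP signal by restoring correct splicing.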 A digest of the protocol:
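Readout: per-well total peak green fluorescence (488 nm ex, 500–520 nm em) from objects 5–250 µm, reflecting correct splicing of an EGFP-654 reporter. Compounds were applied for 2 days at 37 °C to overnight-plated HeLa EGFP-654 cells; controls were DMSO and 500 nM IVS2-654 PNA.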

The nature of test [13]: qHTS Assay for Identification of Small Molecule Antagonists for Thrombopoietin (TPO) Signaling Pathway (AID 918). Note: potency is the fitted concentration of half-maximal effect; nearly all actives have a fitted effect of over 60% in size. As to conditions: TPO-dependent cell signaling reporter, antagonist mode. In a few lines:
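Antagonist mode at EC50 TPO (26 pM) in IL-3-free medium; murine Ba/F3 cells with human TPO receptor and GPIIb-promoter luciferase, 24 hrs at 37 C before luminescent detection.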

The nature of test [14]: Confirmation and Secondary Assay for Modulators of Hemoglobin Beta Chain Splicing at IVS2 705 locus (AID 930).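 Note: HeLa cells stably expressing the EGFP-705 splicing reporter; GFP fluorescence per well restored by corrected splicing of the IVS2-705 intron in EGFP; series mostly up to about 46 µM.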 In a few lines: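 Splice-correction reporter: EGFP cDNA split by beta-globin intron 2 bearing the 705 mutation, stably in HeLa. Compound incubation 2 days, 37C; fluorescent objects 5-250 µm summed per well.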
Test [15] addresses Pyruvate kinase (Leishmania mexicana) (UniProt Q27686). Put plainly: qHTS Validation Assay for Inhibitors of Leishmania Mexicana Pyruvate Kinase (AID 945). A digest of the protocol:
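The enzyme is a highly purified E451W mutant of LmPYK used at 0.2 nM. It converts 0.5 mM PEP and 0.1 mM ADP over 1 h at room temperature; product ATP is quantified by luciferase luminescence relative to DMSO controls.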

Test [16] in a line: qHTS Assay for Identification of Small Molecule Antagonists for NFkB Signaling Pathway (AID 895; active = well fitted inhibition curve with a large enough effect in the signal ratio, with a control signal flat, not every such curve was filed as active; the % refers to the signal ratio). A digest of the protocol:
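Beta-lactamase reporter read-out (460 and 530 nm emission ratio, 405 nm excitation, 2 hrs substrate loading RT) after 5 hr stimulation with 10 pM TNF alpha in compound-treated NFkB-bla ME-180 cells in low-serum medium.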

Test [17] is described as follows: qHTS Assay for Identification of Small Molecule Agonists for Thrombopoietin (TPO) Signaling Pathway (AID 917). A digest of the protocol: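 Stimulation at the TPO EC50 (26 pM final) was used to detect activators. Ba/F3 mouse cells bearing human TPO receptor and a luciferase reporter under the Glycoprotein IIb promoter were exposed to compounds for 24 hrs at 37 C.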

The target of test [18] is Muscarinic acetylcholine receptor M1 (Rattus norvegicus) (UniProt P08482). Put plainly: qHTS Assay for Antagonists of Acetylcholine Muscarinic M1 Receptor: Kinetic Measurement of Intracellular Calcium Response (AID 943). Note: nearly all actives have a fitted effect of over 75% in size. Note: potency is the fitted concentration of half-maximal effect. A digest of the protocol:
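Quantitative HTS in CHO-M1 (rat receptor) cells: 10 min compound exposure ahead of 100 nM carbachol, Fluo-4 fluorescence followed 4 min, value expressed as peak-to-basal ratio.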

The target is the same in test [19]. Put plainly: qHTS Assay for Antagonists of Acetylcholine Muscarinic M1 Receptor: Measurement of IP-One Response (AID 944). Note: nearly all actives have a fitted effect of over 75% in size. Note: potency is the fitted concentration of half-maximal effect. In a few lines: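 Antagonism was measured as loss of carbachol-driven (EC80) IP1 accumulation in CHO cells carrying rat M1, using a homogeneous IP-One TR-FRET kit read at 620 and 665 nm.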

Sequence of Cytochrome P450 2C9 (Homo sapiens) (P11712 whole entry, looked up): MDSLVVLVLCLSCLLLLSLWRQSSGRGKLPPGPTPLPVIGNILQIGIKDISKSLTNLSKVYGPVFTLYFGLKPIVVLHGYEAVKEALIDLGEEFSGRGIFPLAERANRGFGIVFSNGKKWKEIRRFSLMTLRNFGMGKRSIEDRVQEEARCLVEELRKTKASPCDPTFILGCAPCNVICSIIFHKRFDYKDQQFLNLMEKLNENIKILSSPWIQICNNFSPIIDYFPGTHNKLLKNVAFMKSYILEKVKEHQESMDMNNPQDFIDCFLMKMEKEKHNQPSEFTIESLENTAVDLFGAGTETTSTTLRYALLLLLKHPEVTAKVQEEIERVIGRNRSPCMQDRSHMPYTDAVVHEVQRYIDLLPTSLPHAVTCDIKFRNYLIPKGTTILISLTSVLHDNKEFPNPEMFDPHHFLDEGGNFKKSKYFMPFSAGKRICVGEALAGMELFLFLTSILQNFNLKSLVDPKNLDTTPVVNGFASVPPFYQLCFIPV
Sequence of Pyruvate kinase (Leishmania mexicana) (Q27686 2-499 E452W): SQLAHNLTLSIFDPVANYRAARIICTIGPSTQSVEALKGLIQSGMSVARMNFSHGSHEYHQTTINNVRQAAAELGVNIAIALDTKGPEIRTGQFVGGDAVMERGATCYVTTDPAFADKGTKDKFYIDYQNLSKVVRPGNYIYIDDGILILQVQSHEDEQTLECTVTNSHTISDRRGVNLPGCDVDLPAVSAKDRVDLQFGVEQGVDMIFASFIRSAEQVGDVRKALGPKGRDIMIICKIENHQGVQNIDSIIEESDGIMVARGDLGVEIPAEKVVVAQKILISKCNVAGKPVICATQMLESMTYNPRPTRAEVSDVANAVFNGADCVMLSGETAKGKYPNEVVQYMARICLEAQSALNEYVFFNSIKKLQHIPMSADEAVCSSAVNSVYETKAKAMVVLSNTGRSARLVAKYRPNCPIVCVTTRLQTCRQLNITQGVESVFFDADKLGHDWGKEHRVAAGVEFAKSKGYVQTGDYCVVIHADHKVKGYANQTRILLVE
Sequence of Cytochrome P450 2C19 (Homo sapiens) (P33261 whole entry, looked up): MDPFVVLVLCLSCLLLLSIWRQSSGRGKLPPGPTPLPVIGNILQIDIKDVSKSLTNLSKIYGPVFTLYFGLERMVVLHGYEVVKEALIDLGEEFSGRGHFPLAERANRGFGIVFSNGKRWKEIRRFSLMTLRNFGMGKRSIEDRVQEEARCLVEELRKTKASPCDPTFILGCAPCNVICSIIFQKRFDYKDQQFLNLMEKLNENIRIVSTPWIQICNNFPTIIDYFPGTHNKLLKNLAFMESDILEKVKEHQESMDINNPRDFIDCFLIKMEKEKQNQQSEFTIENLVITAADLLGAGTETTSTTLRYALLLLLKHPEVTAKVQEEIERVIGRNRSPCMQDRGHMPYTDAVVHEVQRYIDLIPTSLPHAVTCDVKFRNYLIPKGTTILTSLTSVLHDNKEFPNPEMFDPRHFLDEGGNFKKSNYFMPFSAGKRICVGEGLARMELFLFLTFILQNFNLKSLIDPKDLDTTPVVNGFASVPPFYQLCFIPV
Sequence of Cytochrome P450 2D6 (Homo sapiens) (P10635 whole entry, looked up): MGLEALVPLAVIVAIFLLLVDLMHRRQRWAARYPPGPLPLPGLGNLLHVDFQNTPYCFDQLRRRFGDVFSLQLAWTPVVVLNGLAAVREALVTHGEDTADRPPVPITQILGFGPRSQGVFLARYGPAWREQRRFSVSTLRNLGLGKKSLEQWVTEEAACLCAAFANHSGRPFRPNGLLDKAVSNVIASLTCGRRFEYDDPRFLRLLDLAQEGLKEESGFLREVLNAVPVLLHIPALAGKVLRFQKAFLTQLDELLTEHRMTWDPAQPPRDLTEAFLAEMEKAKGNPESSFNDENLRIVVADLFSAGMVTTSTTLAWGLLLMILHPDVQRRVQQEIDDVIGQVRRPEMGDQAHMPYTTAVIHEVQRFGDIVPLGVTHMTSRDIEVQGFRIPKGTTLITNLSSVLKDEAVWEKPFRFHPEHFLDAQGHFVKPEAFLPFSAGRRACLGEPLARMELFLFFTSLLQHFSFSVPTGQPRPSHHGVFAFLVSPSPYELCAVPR
Sequence of Muscarinic acetylcholine receptor M1 (Rattus norvegicus) (P08482 whole entry, looked up): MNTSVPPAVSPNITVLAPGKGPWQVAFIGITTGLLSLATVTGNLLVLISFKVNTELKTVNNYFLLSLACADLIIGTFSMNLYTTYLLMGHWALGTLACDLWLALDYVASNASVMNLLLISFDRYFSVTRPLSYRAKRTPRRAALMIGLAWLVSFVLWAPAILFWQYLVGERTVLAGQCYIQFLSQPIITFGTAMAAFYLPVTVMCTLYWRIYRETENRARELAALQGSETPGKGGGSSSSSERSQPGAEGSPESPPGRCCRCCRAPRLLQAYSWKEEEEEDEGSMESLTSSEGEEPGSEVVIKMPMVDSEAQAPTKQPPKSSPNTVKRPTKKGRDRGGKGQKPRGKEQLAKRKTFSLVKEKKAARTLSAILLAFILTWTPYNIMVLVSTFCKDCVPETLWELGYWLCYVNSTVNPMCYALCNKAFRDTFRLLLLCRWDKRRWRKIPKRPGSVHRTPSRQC

Take `CN(C)[C@@H]1C(=O)C(C(N)=O)=C(O)[C@@]2(O)C(=O)C3=C(O)c4c(O)cccc4[C@@](C)(O)[C@H]3[C@H](O)[C@@H]12`: the outcome in [1], in [2] and in test [4] was inactive. For the same compound, the Potency entry in test [3], in [5] and in test [6] was “inactive” each time.
For `O=C(O)COc1ccccc1`, the call in [1], in [2] and in [4] was inactive. The Potency result in test [3], in test [7] and in test [6] was “inactive” each time.
Take `CC[C@@]1(O)C(=O)OCc2c1cc1n(c2=O)Cc2cc3ccccc3nc2-1`: the call in test [8], in test [14] and in test [15] was inactive. Further, the Potency result in test [9], in test [10] and in test [11] was “inactive” in each case. In addition, the Potency in test [3] is 6.31 µM (active) and inactive; in test [12] it was “inactive and 1 µM (active)”; in test [13], 0.126 µM (active).
Take `O=C1CCCN1CC#CCN1CCCC1`: the result in [8], in [17], in test [14] and in test [15] was inactive. Further, the Potency result in [9] was “inactive and 2 µM (active)”; in test [10], 7.94 µM (active); in test [11] it was 0.158 µM (active). In addition, the Potency entry in test [3], in test [16], in [12], in test [18] and in test [19] was “inactive” in each case.
For `O=S(=O)(c1ccc(Cl)cc1)c1ccc(Cl)cc1`, the call in [1], in [2] and in test [4] was inactive. The Potency entry in [7], in [5] and in test [6] was “inactive” throughout.
For the compound `CCOCCOC(C)=O`, the call in [1], in [2] and in [4] was inactive. In addition, the Potency result in test [3], in test [7], in [5] and in test [6] was “inactive” throughout.
As for `CCCCc1ccc(C(=O)O)nc1`, the compound was called inactive in test [8] and in [15]. The Potency entry in test [9], in [3], in test [10], in [11] and in test [19] was “inactive” each time.
Regarding `Nc1ccc(Cl)cc1`, the compound was called inactive in test [1], in test [2] and in test [4]. Further, the Potency entry in test [3], in [7], in [5] and in [6] was “inactive” throughout.
For `CCCN(CCC)[C@@H]1CCc2ccc(O)cc2C1`, the compound was called inactive in [8], in test [17] and in [15]. For the same compound, the Potency entry in test [9] and in [16] was “inactive” each time. The Potency in test [10] is 0.794 µM (active); in test [18], 5.01 µM (active) and 282 nM (active); in test [19], 5.01 µM (active) and 3.98 µM (active).
Consider `O=C(O)C(Cl)Cl`, for which the compound was called inactive in test [1], in test [2] and in [4]. The Potency entry in test [3], in test [7], in test [5] and in test [6] was “inactive” in each case.
For the compound `CC(=O)[O][Hg][c]1ccccc1`, the compound was classed as inactive in test [1], in test [2] and in test [14]. Also, the Potency entry in test [12] was “inactive”. In addition, the Potency is 0.501 µM (active) in [7], 5.01 µM (active) in [5] and 6.31 µM (active) in test [6].
As to `Nc1ccc(Sc2ccc(N)cc2)cc1`, the result in [1], in test [2] and in [4] was inactive. The Potency result in test [7], in [5] and in test [6] was “inactive” in each case.
Take `CC1=NN=C(c2ccc(N)cc2)c2cc3c(cc2C1)OCO3`: the compound was called inactive in [8], in test [17] and in [15]. In addition, the Potency in test [9] was 1.26 µM (active); in [11] it was 7.94 µM (active). Moreover, in [19], the Potency entry was “inactive”.
